{
  "source": "the supplement of paper PMC8728848",
  "binders": {"B1": {"name": "NPA (Narcissus pseudonarcissus), C0HM45 (protein)", "chain": "DNILYSGETLSPGEFLNNGRYVFIMQEDCNLVLYDVDKPIWATNTGGLDRRCHLSMQSDGNLVVYSPRNNPIWASNTGGENGNYVCVLQKDRNVVIYGTARWATGTNIH"}},
  "experiment_in_all_cases": "glycan array binding signal (z-score within array); higher = stronger binding",
  "conditions_in_all_cases": "glycan notation: IUPAC condensed, linker removed",
  "key": {"[1]": {"biological_target": "Fuc(a1-2)Gal(b1-3)GlcNAc(b1-3)[Fuc(a1-2)Gal(b1-3)GlcNAc(b1-6)]GalNAc", "procedure,_shortened": "(§1)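 Negative Z-scores can be read as non-binding. The Z-score is calculated within each array and then averaged across arrays of one protein sequence at different concentrations or buffers and across linkers. Arrays, 3228 in all, were curated from the Consortium for Functional Glycomics database and kept only where the protein sequence was available.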"}, "[2]": {"biological_target": "Fuc(a1-2)Gal(b1-3)GlcNAc(b1-3)[Neu5Ac(a2-6)Gal(b1-4)GlcNAc(b1-6)]Gal(b1-4)Glc", "procedure,_shortened": "as §1"}, "[3]": {"biological_target": "Fuc(a1-2)[Gal(a1-3)]Gal(b1-4)GlcNAc", "procedure,_shortened": "as §1"}, "[4]": {"biological_target": "Fuc(a1-2)[Gal(a1-3)]Gal(b1-4)GlcNAc(b1-2)Man", "procedure,_shortened": "as §1"}, "[5]": {"biological_target": "Fuc(a1-3)[Gal(b1-4)]GlcNAc(b1-2)Man", "procedure,_shortened": "as §1"}, "Gal(a1-3)Gal(b1-3)GlcNAc": {"biological_target": "Gal(a1-3)Gal(b1-3)GlcNAc", "procedure,_shortened": "as §1"}, "[6]": {"biological_target": "Gal(a1-3)Gal(b1-4)GlcNAc(b1-2)Man(a1-3)[Gal(a1-3)Gal(b1-4)GlcNAc(b1-2)Man(a1-6)]Man(b1-4)GlcNAc(b1-4)GlcNAc", "procedure,_shortened": "as §1"}, "[7]": {"biological_target": "Gal(a1-3)Gal(b1-4)[Fuc(a1-3)]GlcNAc(b1-2)Man(a1-3)[Gal(a1-3)Gal(b1-4)[Fuc(a1-3)]GlcNAc(b1-2)Man(a1-6)]Man(b1-4)GlcNAc(b1-4)GlcNAc", "procedure,_shortened": "as §1"}, "Gal(a1-6)Glc": {"biological_target": "Gal(a1-6)Glc", "procedure,_shortened": "as §1"}, "[8]": {"biological_target": "Gal(b1-3)GalNAc(b1-3)Gal(a1-4)Gal(b1-4)Glc", "procedure,_shortened": "as §1"}, "[9]": {"biological_target": "Gal(b1-3)GlcNAc(b1-3)Gal(b1-3)GlcNAc", "procedure,_shortened": "as §1"}, "[10]": {"biological_target": "Gal(b1-3)GlcNAc(b1-6)GalNAc", "procedure,_shortened": "as §1"}, "[11]": {"biological_target": "Gal(b1-3)GlcNAc(b1-6)[Gal(b1-3)]GalNAc", "procedure,_shortened": "as §1"}, "[12]": {"biological_target": "Gal(b1-4)GlcNAc(b1-2)Man(a1-3)[Gal(b1-4)GlcNAc(b1-2)Man(a1-6)]Man(b1-4)GlcNAc(b1-4)GlcNAc", "procedure,_shortened": "as §1"}, "[13]": {"biological_target": "Gal(b1-4)GlcNAc(b1-2)Man(a1-3)[Gal(b1-4)GlcNAc(b1-2)Man(a1-6)][Gal(b1-4)GlcNAc(b1-4)]Man(b1-4)GlcNAc(b1-4)[Fuc(a1-6)]GlcNAc", "procedure,_shortened": "as §1"}, "[14]": {"biological_target": "Gal(b1-4)GlcNAc(b1-2)Man(a1-3)[Man(a1-6)]Man(b1-4)GlcNAc(b1-4)GlcNAc", "procedure,_shortened": "as §1"}, "[15]": {"biological_target": "Gal(b1-4)GlcNAc(b1-2)Man(a1-6)[Man(a1-3)]Man(b1-4)GlcNAc(b1-4)GlcNAc", "procedure,_shortened": "as §1"}, "[16]": {"biological_target": "Gal(b1-4)GlcNAc(b1-2)[Gal(b1-4)GlcNAc(b1-6)]Man(a1-6)[GlcNAc(b1-4)][Gal(b1-4)GlcNAc(b1-2)[Gal(b1-4)GlcNAc(b1-4)]Man(a1-3)]Man(b1-4)GlcNAc(b1-4)[Fuc(a1-6)]GlcNAc", "procedure,_shortened": "as §1"}, "[17]": {"biological_target": "Gal(b1-4)GlcNAc(b1-3)Gal(b1-4)GlcNAc(b1-2)Man(a1-3)[Gal(b1-4)GlcNAc(b1-3)Gal(b1-4)GlcNAc(b1-2)Man(a1-6)]Man(b1-4)GlcNAc(b1-4)GlcNAc", "procedure,_shortened": "as §1"}, "[18]": {"biological_target": "Gal(b1-4)GlcNAc(b1-3)Gal(b1-4)GlcNAc(b1-2)[Gal(b1-4)GlcNAc(b1-3)Gal(b1-4)GlcNAc(b1-6)]Man(a1-6)[Gal(b1-4)GlcNAc(b1-3)Gal(b1-4)GlcNAc(b1-2)Man(a1-3)]Man(b1-4)GlcNAc(b1-4)GlcNAc", "procedure,_shortened": "as §1"}, "[19]": {"biological_target": "Gal(b1-4)GlcNAc(b1-3)Gal(b1-4)[Fuc(a1-3)]GlcNAc(b1-3)Gal(b1-4)[Fuc(a1-3)]GlcNAc", "procedure,_shortened": "as §1"}, "[20]": {"biological_target": "Gal(b1-4)GlcNAc(b1-3)[Gal(b1-4)GlcNAc(b1-6)]GalNAc", "procedure,_shortened": "as §1"}, "[21]": {"biological_target": "Gal(b1-4)GlcNAc(b1-6)[Gal(b1-4)GlcNAc(b1-3)]GalNAc", "procedure,_shortened": "as §1"}, "GalNAc(b1-3)GalNAc": {"biological_target": "GalNAc(b1-3)GalNAc", "procedure,_shortened": "as §1"}, "GalNAc(b1-4)Gal(b1-4)Glc": {"biological_target": "GalNAc(b1-4)Gal(b1-4)Glc", "procedure,_shortened": "as §1"}, "[22]": {"biological_target": "Glc(a1-4)Glc(a1-4)Glc(a1-4)Glc", "procedure,_shortened": "as §1"}, "Glc(b1-4)Glc": {"biological_target": "Glc(b1-4)Glc", "procedure,_shortened": "as §1"}, "GlcA(b1-3)Gal": {"biological_target": "GlcA(b1-3)Gal", "procedure,_shortened": "as §1"}, "[23]": {"biological_target": "GlcNAc(a1-4)Gal(b1-3)GlcNAc", "procedure,_shortened": "as §1"}, "[24]": {"biological_target": "GlcNAc(b1-2)[GlcNAc(b1-4)]Man(a1-3)[GlcNAc(b1-2)Man(a1-6)]Man(b1-4)GlcNAc(b1-4)GlcNAc", "procedure,_shortened": "as §1"}},
  "note": "This is one part of a sample in which the strongest signals are shown more often than they occur.",
  "data": [
    {"binder": "B1", "values": [
      {"measurement": "glycan array binding signal (z-score)", "setting": "[1]", "value": -0.124},
      {"measurement": "glycan array binding signal (z-score)", "setting": "[2]", "value": -0.142},
      {"measurement": "glycan array binding signal (z-score)", "setting": "[3]", "value": -0.152},
      {"measurement": "glycan array binding signal (z-score)", "setting": "[4]", "value": -0.132},
      {"measurement": "glycan array binding signal (z-score)", "setting": "[5]", "value": -0.131},
      {"measurement": "glycan array binding signal (z-score)", "setting": "Gal(a1-3)Gal(b1-3)GlcNAc", "value": -0.133},
      {"measurement": "glycan array binding signal (z-score)", "setting": "[6]", "value": 2.1},
      {"measurement": "glycan array binding signal (z-score)", "setting": "[7]", "value": -0.056},
      {"measurement": "glycan array binding signal (z-score)", "setting": "Gal(a1-6)Glc", "value": -0.147},
      {"measurement": "glycan array binding signal (z-score)", "setting": "[8]", "value": -0.135},
      {"measurement": "glycan array binding signal (z-score)", "setting": "[9]", "value": -0.148},
      {"measurement": "glycan array binding signal (z-score)", "setting": "[10]", "value": -0.144},
      {"measurement": "glycan array binding signal (z-score)", "setting": "[11]", "value": -0.051},
      {"measurement": "glycan array binding signal (z-score)", "setting": "[12]", "value": 0.602},
      {"measurement": "glycan array binding signal (z-score)", "setting": "[13]", "value": -0.143},
      {"measurement": "glycan array binding signal (z-score)", "setting": "[14]", "value": 1.71},
      {"measurement": "glycan array binding signal (z-score)", "setting": "[15]", "value": 3.12},
      {"measurement": "glycan array binding signal (z-score)", "setting": "[16]", "value": -0.141},
      {"measurement": "glycan array binding signal (z-score)", "setting": "[17]", "value": 0.034},
      {"measurement": "glycan array binding signal (z-score)", "setting": "[18]", "value": -0.104},
      {"measurement": "glycan array binding signal (z-score)", "setting": "[19]", "value": -0.144},
      {"measurement": "glycan array binding signal (z-score)", "setting": "[20]", "value": -0.201},
      {"measurement": "glycan array binding signal (z-score)", "setting": "[21]", "value": -0.141},
      {"measurement": "glycan array binding signal (z-score)", "setting": "GalNAc(b1-3)GalNAc", "value": -0.153},
      {"measurement": "glycan array binding signal (z-score)", "setting": "GalNAc(b1-4)Gal(b1-4)Glc", "value": -0.129},
      {"measurement": "glycan array binding signal (z-score)", "setting": "[22]", "value": -0.139},
      {"measurement": "glycan array binding signal (z-score)", "setting": "Glc(b1-4)Glc", "value": -0.152},
      {"measurement": "glycan array binding signal (z-score)", "setting": "GlcA(b1-3)Gal", "value": -0.148},
      {"measurement": "glycan array binding signal (z-score)", "setting": "[23]", "value": -0.152},
      {"measurement": "glycan array binding signal (z-score)", "setting": "[24]", "value": -0.076}
    ]}
  ]
}
